MITF TRPM1 inh: MITF TRPM1 promoter inhibition in SK-MEL-5 cells. SK-MEL-5 TRPM1 promoter luciferase, 24 h. inhibition, % at 12.5 µM. actives 0.83% (n = 330,000);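 active = mean inhibition across replicates of 60% or more, whatever share of single replicates reaches that level; inconclusive = some that reach 60%, reason not given; inactive = mean inhibition across replicates below 60%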
Shn3 3UTR inh: reduces Shn3 3'UTR luciferase signal in osteoblasts; Clone20 osteoblast Shn3 3'UTR firefly luciferase, 24 h; inhibition, % at 12.5 µM; actives 0.52% (n = 360,000); AID 588674;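 active = mean inhibition of at least 75% with every replicate also reaching 75%; inconclusive = mean inhibition at least 75% but some replicate below; inactive = mean inhibition below 75%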;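 also: 0% = median of neutral control wells and 100% = pilot-screen positive control compound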
Peg3 promoter: Peg3 promoter activity inhibition; HeLa PEG-Prom luciferase reporter, luminescence, overnight; inhibition, % at 20 µM; actives 1.7% (n = 360,000);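 active = inhibition of at least 50% at 20 µM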
HIF-2a inh: inhibitors of HIF-2a | 786-0 RCC cells HIF-2a reporter, luciferase luminescence, overnight | inhibition, % at 18.8 µM | actives 0.72% (n = 360,000) | AID 624352;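 active = inhibition of the luminescence signal of 40% or more relative to plate controls, in a single-dose primary screen at 18.75 µM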
KKLEB tox: CF airway cell cytotoxicity counter-screen; KKLEB CF airway cells viability, ATPlite luminescence, overnight; stronger effect = lower value; cells stimulated with P. aeruginosa culture filtrate; activity change (cytotoxicity), % at 5 µM; actives 0.36% (n = 360,000); AID 602141;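 active = corrected activity change at or below -50% at 5 µM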
CF NFkB inh: cystic fibrosis NF-kB activation inhibition; inhibition, % at 5 µM; AID 588850; KKLEB NF-kB-GFP reporter, PAF-induced, GFP fluorescence overnight; actives 0.86% (n = 360,000);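 active = at least 50% inhibition at 5 µM, scaled per plate between neutral and stimulator controls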;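 also: PAF is a Pseudomonas aeruginosa culture filtrate used as stimulus; plate controls were PAF-stimulated DMSO wells for no effect and unstimulated DMSO wells for full effect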
Numbers without * were called inactive; ? = inconclusive; . = no result given. Only some compounds are listed: those with a hit (about 2.8% of all), similar ones and a draw of the others.

SMILES | MITF TRPM1 inh | Shn3 3UTR inh | Peg3 promoter | HIF-2a inh | KKLEB tox | CF NFkB inh
Cc1cc(C)c2nc(NCCCNC(=S)NCCCN(C)C)c(C#N)cc2c1 | -1 | -11 | 91* | 9 | -3 | 1
COc1ccccc1C1=NN(C(=O)c2ccccc2)C(c2ccc(Br)cc2)C1 (stereo not drawn) | 16 | -1 | -16 | -9 | -9 | 15
Cc1sc2ncnc(Sc3ccccc3C(=O)O)c2c1C | -4 | -16 | -1 | 7 | -4 | 15
O=C(NC1CC2CCCC(C1)N2C(=O)Nc1ccccc1F)C1CC1 (stereo not drawn) | -14 | 11 | 26 | 15 | 1 | 0
COc1ccc(NC(=O)CN(C)C(=O)c2cn(-c3ccccc3)nc2-c2cccnc2)cc1 | -1 | -7 | 3 | 4 | 11 | -60
CCCCC(CC)CO (stereo not drawn) | 5 | 13 | 110* | 8 | 8 | 18
Cc1ncc(CO)c2c1Oc1nc(-c3ccccc3)nc(SCC(=O)Nc3cccc(O)c3)c1C2 | 4 | -3 | 64* | -13 | -15 | -39
O=C(NC(Nc1nc2ccc([N+](=O)[O-])cc2s1)(C(F)(F)F)C(F)(F)F)c1ccccc1Cl | 75* | 90* | 65* | 15 | -53* | 45
COc1cccc(CN(c2ccc3c(c2)CCC3)S(=O)(=O)c2ccc(-n3cnnn3)c(OC)c2)c1 | -6 | 14 | 17 | 11 | -26 | 20
Cc1ccc2nsnc2c1NC(=O)c1ccc(-c2cc(Cl)ccc2Cl)o1 | 72* | 63 | 101* | 31 | -4 | 10
C(=N\NC1=Nc2cccc3cccc1c23)/c1ccccn1 | -5 | 50 | -76 | -214 | -26 | 51*
COc1cc2c(c(OC)c1OC)-c1ccc(SC)c(=O)cc1C(NC(=O)c1ccccc1)CC2 (stereo not drawn) | 40 | 7 | -24 | 24 | -8 | 23
CCN1CCN(CCCNC(=O)c2ccc3c(Cl)c4c(nc3c2)CCCC4)CC1 | 92* | -1 | 74* | -18 | -4 | 19
COC(=O)C1=C(C(=O)OC)[C@@H]2N(Cc3ccccc3)c3ccccc3[C@@]23C[C@@H](C(=O)OC)N(C(=O)COCc2ccccc2)C3=N1 | -6 | -18 | 55* | 18 | 0 | 23
O=C(N/N=C/c1cc2ccccc2nc1Cl)/C(=C/c1cccs1)NC(=O)c1ccccc1 | 10 | 5 | 66* | 18 | 10 | -30
Cc1cc(Oc2ccccc2)nc(-c2ccccc2)n1 | -15 | -22 | -30 | -64 | -11 | 12
O=C(N/N=C/c1ccccc1)c1ccc2c(c1)OCO2 | -42 | -49 | -106 | -126 | 5 | -10
COc1ccc(C(=O)/C=C/c2ccccc2)c(OC)c1 | -29 | -80 | 68* | -121 | -20 | 15
O=C(Nc1nnc(SCC(=O)N2CCCc3ccccc32)s1)c1ccc2ccccc2c1 | -49 | -65 | -210 | -179 | -50* | 5
CC(C)c1ccc(NC(=O)Nc2nc(C(N)c3ccccc3Cl)cs2)cc1 (stereo not drawn) | . | 73 | 88* | 8 | -16 | 19
CO[C@@]12[C@@H]3N[C@@H]3CN1C1=C(C(=O)C(N)=C(C)C1=O)[C@@H]2COC(N)=O | 58 | 26 | 60* | 6 | -13 | -22
CCc1ccc(Nc2n[n+](-c3ccccc3)c(-c3ccc(N(CC)CC)cc3)s2)cc1 | 68* | 82 | 84* | -123 | 1 | 33
COc1cc(Nc2nc(-c3ccccc3)c3cc(C)ccc3n2)cc(OC)c1OC | 11 | 84* | 12 | -10 | 6 | -47
COc1ccc(-c2cc(C(F)(F)F)nc(N3CCN(Cc4ccccc4)CC3)n2)cc1OC | 6 | 16 | 5 | 16 | -8 | 4
O=C(Nc1ccc2nc3n(c(=O)c2c1)CCCCC3)c1ccccc1[N+](=O)[O-] | -37 | -13 | -35 | -62 | -10 | 25
CCC(O)C1CCN(C(=O)c2cc(COc3ccc4ncccc4c3)on2)CC1 (stereo not drawn) | 10 | 88* | 5 | 6 | 7 | 2
O=C(Oc1ccc2ccc(OC(=O)N3CCCCCC3)cc2c1)N1CCCCCC1 | -20 | 13 | -105 | -142 | -6 | -26
CCOC(=O)N1CCN(C(=O)c2cc(COc3ccc4ncccc4c3)on2)CC1 | 26 | ? | 4 | -3 | 10 | -4
